Measurements from PubChem BioAssay.
Activity calls are given as the source filed them. Unless noted, no rule for the calls is given here.

What was measured:
[1] = system: Wnt5a (protein binding on small-molecule microarray); assay: small molecules binding Wnt5a protein – biophysical, small-molecule microarray, 635/667 nm fluorescence, primary screen (AID 1142); conditions: 635 nm fluorescence, higher = more signal;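 also: fluorescence read at 667 nm with signal to noise per printed feature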
[2] = ATP-based viability of Huh7 replicon cells – cell-based, CellTiter-Glo luminescence, basal, 48 h, cytotoxicity control for HCV replication inhibitor project, primary screen (AID 1143); conditions: higher = more signal, called active from +8 up or from −8 down;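 also: Huh7 hepatoma cells carrying a hepatitis C replication reporter with no stimulus; test concentration not given here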
[3] = Pseudomonas biofilm growth suppression – PAO1 strain, BacTiter-Glo luminescence, LB-PBS, primary screen (AID 1144); conditions: P. aeruginosa PAO1 biofilm, 12 h, higher = more signal
[4] = basal CRE-LacZ reporter activity in PC12 – cell-based, unstimulated, primary screen (AID 1145); conditions: no forskolin, luminescence, 4.5 h, higher = more signal, called active from +8 up or from −8 down
[5] = forskolin-driven CRE-LacZ activity in PC12 – cell-based, CRE-LacZ reporter, forskolin-stimulated, primary screen (AID 1146); conditions: luminescence, 4.5 h, higher = more signal, called active from +8 up or from −8 down;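 also: PC12 cells with 6xCRE LacZ reporter stimulated by forskolin 10 µM; beta-galactosidase reporter signal reflecting CREB driven transcription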
[6] = target: Streptavidin (Streptomyces avidinii) (UniProt P22629); assay: compounds binding control protein streptavidin – biophysical, small-molecule microarray, 635/667 nm fluorescence, artefact control for SMM compound annotation, primary screen (AID 1147); conditions: higher = more signal;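 also: signal reflects streptavidin binding to arrayed compounds as a control protein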
[7] = probe aInhba binding on compound microarray – biochemical, small-molecule microarray, 635/667 nm fluorescence, primary screen (AID 1148); conditions: higher = more signal;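 also: score merges 667nm spot fluorescence with signal-to-noise for antibody binding to printed compounds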
[8] = target: Torsin-1A (Homo sapiens) (UniProt O14656); assay: TOR1A wild-type binding on microarray – cell lysate, small-molecule microarray, lysate, 635/667 nm, primary screen (AID 1149); conditions: COS7 hTOR1A-WT lysate, 635 nm fluorescence, higher = more signal
[9] = target: Torsin-1A (Homo sapiens) (UniProt O14656); assay: torsin A mutant lysate binding on microarrays – cell lysate, small-molecule microarray, COS7 lysate, 635/667 nm fluorescence, primary screen (AID 1150); conditions: COS7 hTOR1A mutant lysate, 635 nm fluorescence, higher = more signal;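 also: score pools 667 nm emission and signal to noise measuring lysate protein binding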
[10] = system: Sonic hedgehog protein (Shh); assay: Sonic hedgehog microarray binding compounds – biochemical, small-molecule microarray, 635/667 nm fluorescence, primary screen (AID 1151); conditions: 635 nm fluorescence, higher = more signal;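 also: Shh protein binding to compounds spotted on small-molecule microarray slides; score combines spot fluorescence intensity with signal-to-noise across triplicate slides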
[11] = optical density shifts of acrAB sulA E. coli – strain DRC41, OD650, 48 h, E. coli filamentation inducer project, primary screen (AID 1152); conditions: higher = more signal, called active from +8 up or from −8 down;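 also: E. coli MC1000 strain DRC41 lacking acrAB efflux pump and sulA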
[12] = probe aLefty1 binding on compound microarray – biochemical, small-molecule microarray, 635/667 nm fluorescence, primary screen (AID 1153); conditions: higher = more signal;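 also: score merges spot fluorescence with signal-to-noise ratio from the scanned slide images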
[13] = plasmodial surface anion channel blockers, osmotic lysis – cell-based, P. falciparum Indochina, OD700, 1 h, primary screen (AID 1154); conditions: P. falciparum Indochina infected RBC osmotic lysis, higher = more signal, called active from +8 up or from −8 down
[14] = plasmodial surface anion channel blockers, osmotic lysis – cell-based, P. falciparum Indochina, OD700, 2 h, primary screen (AID 1155);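 also: lysis reports solute entry through the parasite surface anion channel PSAC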; conditions: P. falciparum Indochina infected erythrocytes, higher = more signal, called active from +8 up or from −8 down
[15] = changes in parasitized red cell lysis, either direction – P. falciparum Indochina, OD700, 3 h, PSAC antagonist project, primary screen (AID 1156); conditions: P. falciparum-infected erythrocytes, osmotic lysis, higher = more signal, called active from +8 up or from −8 down
[16] = plasmodial surface anion channel blockers, osmotic lysis – cell-based, P. falciparum Indochina, OD700, 18 h, primary screen (AID 1157); conditions: P. falciparum Indochina infected erythrocytes, osmotic lysis OD700, 18 h; higher = more signal, called active from +8 up or from −8 down
[17] = S6 kinase pathway phospho-S6 level changes – cell-based, A549, cytoblot, luminescence, serum-stimulated, primary screen (AID 1158); conditions: 5 h, higher = more signal;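 also: serum-stimulated A549 lung adenocarcinoma cells; signal is phosphorylated S6 detected by cytoblot immunostaining with HRP secondary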
[18] = target: NADPH oxidase 2 (Homo sapiens) (UniProt P04839); assay: compounds shifting NOX2 Amplex Red fluorescence – cell-based, HEK293-NOX2, PMA-stimulated, NOX inhibitor project, primary screen (AID 1159); conditions: 45 min, higher = more signal, called active from +8 up or from −8 down; also: test concentration not given here
[19] = target: NADPH oxidase 4 (Homo sapiens) (UniProt Q9NPH5); assay: compounds shifting NOX4 Amplex Red fluorescence – cell-based, HEK293-NOX4, tetracycline-induced, NOX inhibitor project, primary screen (AID 1160); conditions: HEK293-NOX4, Amplex Red H2O2 fluorescence, 45 min; higher = more signal, called active from +8 up or from −8 down
[20] = target: NADPH oxidase 5 (Homo sapiens) (UniProt Q96PH1); assay: compounds shifting NOX5 Amplex Red fluorescence – cell-based, HEK293-NOX5, NOX inhibitor project, primary screen (AID 1161); conditions: HEK293-NOX5, ionomycin, 45 min, higher = more signal
Chain of NADPH oxidase 5 (Homo sapiens) (Q96PH1 whole entry, looked up): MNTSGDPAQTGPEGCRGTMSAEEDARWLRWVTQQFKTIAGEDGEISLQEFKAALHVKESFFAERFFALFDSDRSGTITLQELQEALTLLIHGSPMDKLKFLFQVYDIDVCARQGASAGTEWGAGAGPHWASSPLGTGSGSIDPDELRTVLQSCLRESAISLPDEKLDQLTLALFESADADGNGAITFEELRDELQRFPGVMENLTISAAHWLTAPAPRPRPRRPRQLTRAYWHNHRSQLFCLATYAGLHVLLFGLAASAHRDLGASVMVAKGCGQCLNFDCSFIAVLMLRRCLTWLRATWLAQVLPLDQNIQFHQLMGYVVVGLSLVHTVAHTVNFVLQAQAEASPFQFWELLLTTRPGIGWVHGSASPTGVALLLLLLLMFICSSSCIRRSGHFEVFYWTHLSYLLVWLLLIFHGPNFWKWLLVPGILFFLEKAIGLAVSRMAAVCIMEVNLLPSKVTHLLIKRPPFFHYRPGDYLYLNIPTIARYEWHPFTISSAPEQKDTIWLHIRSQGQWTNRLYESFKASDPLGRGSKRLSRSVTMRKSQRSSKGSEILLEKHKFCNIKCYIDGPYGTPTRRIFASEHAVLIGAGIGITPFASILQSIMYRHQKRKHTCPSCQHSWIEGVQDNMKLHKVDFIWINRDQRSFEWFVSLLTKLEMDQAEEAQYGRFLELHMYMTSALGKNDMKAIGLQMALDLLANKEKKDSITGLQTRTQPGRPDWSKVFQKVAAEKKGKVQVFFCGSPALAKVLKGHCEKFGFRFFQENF

Chain of Streptavidin (Streptomyces avidinii) (P22629 whole entry, looked up): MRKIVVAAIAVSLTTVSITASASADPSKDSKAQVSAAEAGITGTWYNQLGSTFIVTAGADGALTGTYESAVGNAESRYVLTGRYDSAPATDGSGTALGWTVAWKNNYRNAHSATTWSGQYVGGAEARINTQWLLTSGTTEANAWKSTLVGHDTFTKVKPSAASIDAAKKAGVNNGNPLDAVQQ
Chain of Torsin-1A (Homo sapiens) (O14656 whole entry, looked up): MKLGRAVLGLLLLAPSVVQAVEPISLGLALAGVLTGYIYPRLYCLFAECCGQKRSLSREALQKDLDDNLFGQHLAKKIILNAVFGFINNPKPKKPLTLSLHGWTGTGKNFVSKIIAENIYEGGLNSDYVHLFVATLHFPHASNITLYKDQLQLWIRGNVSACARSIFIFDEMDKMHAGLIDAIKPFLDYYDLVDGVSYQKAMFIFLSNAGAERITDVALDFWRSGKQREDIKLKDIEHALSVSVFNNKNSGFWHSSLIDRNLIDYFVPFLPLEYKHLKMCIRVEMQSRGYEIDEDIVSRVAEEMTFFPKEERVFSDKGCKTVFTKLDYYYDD
Chain of NADPH oxidase 4 (Homo sapiens) (Q9NPH5 whole entry, looked up): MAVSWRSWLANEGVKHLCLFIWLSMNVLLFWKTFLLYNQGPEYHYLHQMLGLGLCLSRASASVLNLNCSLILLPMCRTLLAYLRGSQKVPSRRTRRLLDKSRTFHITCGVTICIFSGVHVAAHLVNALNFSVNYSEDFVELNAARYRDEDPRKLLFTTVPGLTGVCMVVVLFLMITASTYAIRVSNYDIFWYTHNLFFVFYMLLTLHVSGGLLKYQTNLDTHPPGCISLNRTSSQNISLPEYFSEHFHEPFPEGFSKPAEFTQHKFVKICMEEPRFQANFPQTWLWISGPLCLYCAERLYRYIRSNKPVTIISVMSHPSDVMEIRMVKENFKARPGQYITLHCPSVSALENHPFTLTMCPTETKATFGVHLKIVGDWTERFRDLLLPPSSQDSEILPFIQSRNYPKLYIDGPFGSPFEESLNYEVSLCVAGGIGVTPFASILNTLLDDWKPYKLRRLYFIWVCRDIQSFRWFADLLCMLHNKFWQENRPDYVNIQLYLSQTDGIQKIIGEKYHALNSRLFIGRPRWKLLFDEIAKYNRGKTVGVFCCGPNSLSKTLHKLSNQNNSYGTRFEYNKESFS
Chain of NADPH oxidase 2 (Homo sapiens) (P04839 whole entry, looked up): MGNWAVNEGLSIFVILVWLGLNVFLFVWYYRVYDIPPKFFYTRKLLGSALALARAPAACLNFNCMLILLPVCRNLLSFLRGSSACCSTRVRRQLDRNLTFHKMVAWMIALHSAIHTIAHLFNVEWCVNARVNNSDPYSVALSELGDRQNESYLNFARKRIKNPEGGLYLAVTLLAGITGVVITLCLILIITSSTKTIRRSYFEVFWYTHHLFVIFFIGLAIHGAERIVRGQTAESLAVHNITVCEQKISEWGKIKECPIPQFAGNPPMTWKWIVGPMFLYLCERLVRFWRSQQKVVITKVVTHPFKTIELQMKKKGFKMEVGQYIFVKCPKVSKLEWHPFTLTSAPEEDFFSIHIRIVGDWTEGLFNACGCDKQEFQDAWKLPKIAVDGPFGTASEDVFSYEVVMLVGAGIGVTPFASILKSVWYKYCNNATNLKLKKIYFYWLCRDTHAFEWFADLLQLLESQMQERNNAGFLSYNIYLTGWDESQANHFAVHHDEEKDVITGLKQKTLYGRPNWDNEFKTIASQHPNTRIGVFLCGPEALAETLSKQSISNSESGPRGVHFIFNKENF

SMILES	composite z-score [1]	z-score [2]	z-score [3]	z-score [4]	z-score [5]	composite z-score [6]	composite z-score [7]	composite z-score [8]	composite z-score [9]	composite z-score [10]	z-score [11]	composite z-score [12]	z-score [13]	z-score [14]	z-score [15]	z-score [16]	z-score [17]	z-score [18]	z-score [19]	z-score [20]
COc1ccc(CCNC(=O)[C@@]2(Sc3ccc(C)cc3)CC(=O)N(C(C)C)[C@@H]2c2ccc(CO)cc2)cc1	-1.02	-0.583 (inactive)	0.305 (inactive)	1.56 (inactive)	-0.519 (inactive)	-0.621	-0.137	0.939	0.122	-1.6	-0.58 (inactive)	0.0391	2.36 (inactive)	0.741 (inactive)	0.152 (inactive)	0.549 (inactive)	-0.21	-0.575 (inactive)	-1.16 (inactive)	-2.03
CC=CC(O)C1C=CC2C(=O)N(C)C(=O)C2N1NC(=O)OC(C)(C)C (stereo not given)	0.155	0.477 (inactive)	0.433 (inactive)	1.01 (inactive)	0.742 (inactive)	0.32	0.038	0.831	0.229	0.0729	-1.06 (inactive)	0.277	-0.597 (inactive)	0.43 (inactive)	-0.0501 (inactive)	0.556 (inactive)	-1.42	-0.798 (inactive)	-1.37 (inactive)	-1.22
COc1ccc(NN2C(C(O)c3ccc(OC)cc3)C=CC3C(=O)N(C4CCCCC4)C(=O)C32)cc1 (stereo not given)	0.219	-0.914 (inactive)	-0.257 (inactive)	-0.163 (inactive)	-0.211 (inactive)	0.964	-0.0313	0.118	0.202	0.0867	-0.625 (inactive)	0.0768	9.1 (active)	1.69 (inactive)	0.722 (inactive)	0.63 (inactive)	-0.613	-1.34 (inactive)	-1.1 (inactive)	-2.54
COC(=O)[C@H](Cc1ccc(O)cc1)N1CC2=CCCC=C[C@@H]2[C@H]1[C@H](O)Cc1ccccc1	0.0799	-0.567 (inactive)	-1.21 (inactive)	2.13 (inactive)	1.24 (inactive)	-0.53	0.0108	-0.246	-0.0258	0.33	1.42 (inactive)	-0.149	3.23 (inactive)	-1.53 (inactive)	-0.241 (inactive)	-2.05 (inactive)	0.814	0.63 (inactive)	-3.8 (inactive)	-2.8
CC(C)C[C@@H]1NC(=O)[C@@]23C(=O)N[C@@H](Cc4ccccc4)C2[C@H](C)[C@@]2(C)O[C@H]2C3/C=C/C/C=C\CNC(=O)[C@@H](CC(C)C)NC1=O (stereo not given in full)	0.0669	-0.91 (inactive)	0.587 (inactive)	2.66 (inactive)	0.158 (inactive)	-0.463	-0.128	0.295	0.068	1.39	-0.664 (inactive)	0.0774	1.44 (inactive)	-0.172 (inactive)	0.0094 (inactive)	-0.0134 (inactive)	0.0885	0.063 (inactive)	0.41 (inactive)	-3.22
COCC(=C=CC[C@@H](O)c1ccc(OCCO)cc1)C[C@@H](O)COCc1ccccc1	1.05	-0.959 (inactive)	-0.498 (inactive)	10.3 (active)	-0.487 (inactive)	-0.223	0.0345	0.681	1.43	1.54	1.81 (inactive)	0.0299	7.41 (inactive)	0.416 (inactive)	0.766 (inactive)	-0.756 (inactive)	2.43	-1.16 (inactive)	-0.479 (inactive)	-2.03
CO[C@H]1O[C@H](CO)[C@@H](OC(=O)Nc2ccc3c(c2)OCO3)[C@@H]2OC(=O)[C@@H](Cc3ccccc3)C/C=C/C[C@H](Cc3ccccc3)C(=O)O[C@@H]12	0.465	-2.26 (inactive)	0.293 (inactive)	0.951 (inactive)	-0.601 (inactive)	0.294	0.24	-0.0548	0.266	1.32	0.239 (inactive)	0.12	2.93 (inactive)	0.825 (inactive)	0.0814 (inactive)	1.09 (inactive)	0.401	-0.895 (inactive)	-0.162 (inactive)	-1.47
CC(C)C[C@@H]1NC(=O)[C@@H]2C[C@H](C(=O)NCCCC[N+](C)(C)C)[C@H](c3ccc(O)cc3)N2C1=O	0.814	-0.394 (inactive)	-1.08 (inactive)	0.285 (inactive)	-0.387 (inactive)	0.0306	0.0669	1.47	1.2	2.13	-0.04 (inactive)	-0.0145	1.32 (inactive)	0.281 (inactive)	-0.0501 (inactive)	0.449 (inactive)	0.145	-2.33 (inactive)	-1.4 (inactive)	-2.19
